# Assay results as given in ChEMBL document CHEMBL3988442, “University of Dundee, Small-Polar-MMV Screening Library” (2021).
# Target: Shiga toxin 2 (Escherichia coli O157:H7) (UniProt P09385+P09386)
# Test: E. coli 0.157:H7 Shiga Toxin SOP - stx2 screening assay
# Assay type: functional
# Parameters: scale not given: direction of the effect not stated beside the values
# Details: 30 µM
row,Structure (SMILES),Percent Effect
1,Cc1cc(C)nc(CCNC(=O)[C@H]2CNC[C@@H](C(=O)N3CCCC3)C2)n1,-37.4%
2,Cc1ccc2cc(C3(O)CCN(C(=O)CN4CCCC4)CC3)ccc2n1,-47.1%
3,Cn1c(C(F)(F)F)nn(CCNC(=O)NCc2ccccc2)c1=O,-52.8%
4,COc1ccc(C(=O)N2CCCCC2Cn2cccn2)c(F)c1 (stereo not given),-7.04%
5,Cc1cnn(CC2CCCN2CCc2nc3ccccc3c(=O)[nH]2)c1 (stereo not given),2.14%
6,CCN(CC1CCOC1)C(=O)Nc1ccc(N2CCCC2)nc1 (stereo not given),1.73%
7,CC(C)Oc1ncccc1CNC(=O)N1CCC(C(N)=O)C1 (stereo not given),30.9%
8,O=C(Nc1nnc(C2CC2)s1)NC1CCN(Cc2ccccc2)C1 (stereo not given),-174%
9,CCc1nc(NCCCn2cccn2)c2c(n1)c(C)nn2C,-14.3%
10,Cn1ccc(C(=O)NC2CCC23CCN(Cc2cccnc2)CC3)c1 (stereo not given),-5.95%
11,Cc1[nH]nc2ncc(C(=O)N3CCN(CC(C)C)CC3)cc12,33.6%
12,Cc1cc(N2CCC(N(C)C(=O)c3ccccc3)CC2)nc(C)n1,-9.61%
13,c1ccc(-c2nc(CN3CCOC(Cn4cccn4)C3)no2)cc1 (stereo not given),4.08%
14,CC(C(=O)NCCCn1ccnc1)n1cc(Br)cn1 (stereo not given),-54.3%
15,CCN(CC1CCOC1)C(=O)Nc1ccc(-n2cncn2)nc1 (stereo not given),-25.9%
16,CCc1n[nH]c(C2CN(C(=O)c3ccsc3)CCO2)n1 (stereo not given),21.9%
17,COCCn1c2c(ccc1=O)CC(NS(C)(=O)=O)CC2 (stereo not given),-20.6%
18,CN(CC(=O)N1CCCN(Cc2cscn2)CC1)c1cnccn1,-25.9%
19,COC(=O)C(C)(C)NC(=O)C1CC(=O)N(C2CCCC2)C1 (stereo not given),-3.28%
20,Cc1nc(CN2CCCC(N(C)Cc3c(C)noc3C)C2)no1 (stereo not given),18.6%

row,Structure (SMILES),Percent Effect
1,Cc1cc(C2CCCN(C(=O)CN3CCN(C)CC3)C2)n[nH]1 (stereo not given),13.2%
2,CC(C)c1nc(CN2CCN(CC3CCCO3)CC2)cs1 (stereo not given),12%
3,O=C(c1ccc2c(c1)OCO2)N1CCC[C@]2(C[C@H](OCC3CC3)CO2)C1,5.01%
4,CN(C)Cc1ccnc(C2CCCN2Cc2cc[nH]n2)n1 (stereo not given),9.83%
5,N#Cc1ccc(F)c(CN2CCCC2Cn2cnc3ccccc32)c1 (stereo not given),31.2%
6,CCOc1cc(C)nc(N2CCN(C(=O)c3ccnn3C)CC2)n1,2.54%
7,Cc1noc([C@H]2COC[C@H]3CN(C(=O)Cc4ccc(F)cc4)C[C@H]32)n1,23.4%
8,Cc1cccc(NC(=O)Cn2ncc(SCC(N)=O)c(Cl)c2=O)c1C,5.03%
9,CC(=O)c1cccc(NC(=O)CN2CCCCC2C2OCCO2)c1 (stereo not given),-1.62%
10,Cn1ncc2c1CCCC2NCc1ccc(Cl)s1 (stereo not given),28.8%
11,Cn1ccnc1CN1CCCC(Cc2ccccn2)C1 (stereo not given),-6.98%
12,Cn1cc(CN2CCCN(C(=O)c3cc(Cl)cn3C)CC2)cn1,22.7%
13,CN(C)c1cc(CNC(=O)Nc2ccc(F)cc2)ccn1,-156%
14,CC(=O)N1CCC(C(=O)c2cc(C)cnc2N)CC1,-6.78%
15,CC(C)CCN1CC2(CCCN(C(=O)c3cscn3)C2)CCC1=O (stereo not given),-13.4%
16,Cc1cccc(C(=O)N2C[C@@H]3OCCN(c4ncccn4)[C@@H]3C2)n1,2.47%
17,Cc1cccc(CN2C[C@@H]3COC[C@]3(CNC(=O)N3CCCC3)C2)n1,11.4%
18,CCN(CC)C(=O)CCNc1cncc(-n2nc(C)cc2C)n1,-34.2%
19,O=C(CC1CC1)N1CC[C@H]2[C@@H]1CCC(=O)N2c1cccnc1,-0.916%
20,NC(=O)CCOc1nc(-c2ccccc2Cl)no1,-35.8%
